The list is not random: actives were taken first. Their share in the collection is about 19%.
HT1080NT lethal: kills 2HG-producing HT-1080-NT fibrosarcoma cells; HT-1080-NT fibrosarcoma viability, CellTiter-Glo ATP luminescence, 48 h; Potency, µM (titrated, usually from 46.1 µM), usual class: cytotoxic; 360,000 compounds, 1.6% hits; AID 686970;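 further: NT is the 2HG producing partner of a matched IDH1 knockdown line; nearly all actives have a fitted effect of over 55% in size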
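HT-1080-NT fibrosarcoma cells (2HG-overproducing), 750 cells/well in RPMI with 5% FBS, dosed after 2 h and incubated 48 h at 37C. CellTiter-Glo luminescence normalized to DMSO and no-cell wells; concentration-response curves fitted and classed.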
ELG1 repair inh: inhibitors of ELG1-dependent DNA repair in HEK293T cells. Potency, µM (series often up to 46.1 µM), hits mostly inhibitors. HEK293T ELG1-luciferase reporter, luminescence, 16 h; DNA damage induced by 5-fluorouridine. AID 504467. 330,000 compounds, 2.3% hits; further: nearly all actives have a fitted effect of over 55% in size
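Step one: seed 2,000 cells per well. Step two: pin-transfer compound or DMSO alongside 5-fluorouridine. Step three: incubate 16 hr, 37 °C, 5% CO2. Step four: add ONE-Glo, wait 30 min, read luminescence.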
DT40 TDP1 no CPT: qHTS for Inhibitors of human tyrosyl-DNA phosphodiesterase 1 (TDP1): qHTS in cells in absence of CPT; 420,000 compounds, 15% hits; Potency, µM (highest dose often 46.2 µM), actives largely listed as inhibitors; AID 686978, 2013; DT40 Tdp1-/- hTDP1 cells, no CPT, ATP luminescence, 48 h; further: nearly all actives have a fitted effect of over 55% in size
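Cells were dispensed at 400 per well, compounds added by pin tool, plates incubated ≥48 hr at 37 °C, then CellTiter-Glo added for 30 min at room temperature before luminescence reading. Line: DT40 Tdp1-/- complemented with hTDP1; camptothecin omitted.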
IL-1B inflam inh: inflammasome signaling inhibition, IL-1 beta readout. activity change, % at 57.5 µM. 360,000 compounds, 4.7% hits. THP-1 LPS/ATP IL-1B secretion, AlphaLISA, 16 h; active compounds read low. AID 743279; in the data active means activity change below about -50%; inconclusive means mostly about -30% to -49%
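Secreted IL-1B measured by AlphaLISA bead assay after 16 h compound exposure of THP-1 cells; compounds (final up to 57.5 uM) added 1 h before LPS (250 ng/mL) and ATP (1.25 mM) stimulation; lower signal means less secretion.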
DT40 TDP1 CPT: DT40-hTDP1 cell growth loss with CPT; chicken DT40 Tdp1-/-;hTDP1 cells + 20 nM CPT, ATP luminescence, 48 h; Potency, µM (top dose mostly 46.2 µM), actives largely listed as inhibitors; 420,000 compounds, 12% hits; AID 686979; further: nearly all actives have a fitted effect of over 55% in size
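Cell growth measured by CellTiter-Glo luminescence after a minimum 48 h, 37 C compound exposure with 20 nM CPT in Tdp1-knockout DT40 cells stably expressing hTDP1, seeded 400/well; qHTS titration format.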
HT1080 IDH1KD tx: kills HT-1080 cells with IDH1 knockdown. HT-1080 IDH1 knockdown viability, ATP luminescence, 48 h. Potency, µM (titrated, usually from 46.1 µM), hits mostly cytotoxic. 360,000 compounds, 2% hits
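% activity derives from luminescence (CellTiter-Glo), normalised to DMSO and no-cell wells. HT-1080-IDH1KD cells, 750/well, had 48 h compound exposure at 37 °C.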
Hits are given with their value; 0 = inactive; ? = inconclusive; - = not tested or not shown; [ ] = dose if it differs, or a comment. Unless noted, the call rests on the fitted dose curve; in most records, active means well fitted curve in the direction sought with a large enough effect; inconclusive means small, poorly fitted or top-dose-only effect, or another doubt; inactive means no such curve, though single readings can be large; an effect the other way counts as inactive or inconclusive.

SMILES	HT1080NT lethal	ELG1 repair inh	DT40 TDP1 no CPT	IL-1B inflam inh	DT40 TDP1 CPT	HT1080 IDH1KD tx
CCCn1nc(C(=O)NC2CCCC2)c2ccccc2c1=O	0	?	?	0	0	0
O=C(NCc1ccccc1)c1nc(S(=O)(=O)Cc2ccccc2)ncc1Cl	?	0	2.3µM	-98	2.9µM	?
O=C1c2cccc3cccc(c23)C(=O)N1c1nccs1	0	?	0	0	0	0
CCSc1nnc(NC(=O)CCC2CCCCC2)s1	0	-	0	0	0	0
Fc1ccc(-c2n[nH]c(=S)n2/N=C/c2c[nH]c3ccccc23)cc1	0	?	6.51µM	0	7.31µM	0
CCCCCCn1c(=O)n2n(c1=O)C[C@]1(OC(=O)Nc3cccs3)CN(S(=O)(=O)c3ccc(C)cc3)C[C@]1(O)C2	0	-	13µM	-51	21µM	0
CCOC(=O)c1cc2c(=O)n3cccc(C)c3nc2n(Cc2ccco2)c1=NC(=O)c1ccccc1	0	0	?	0	29µM	0
O=C(CSc1nnc(-c2ccncc2)n1-c1ccccc1)N1CCN(c2ccc(Cl)cc2)CC1	0	?	18µM	0	?	0
NC(=O)C1CCCN(Cc2ccc3c(c2)CN(Cc2cn[nH]c2-c2ccc(F)cc2)CCO3)C1 (stereo not drawn)	-	-	0	-	0[9.04 µM]	-
COc1ccc(NC(=O)C2CCCN(c3ncccn3)C2)cc1 (stereo not drawn)	0	?	0	0	0	0
C[C@H](CO)N1C[C@H](C)[C@@H](CN(C)CC2CC2)OCc2cnnn2CCCC1=O	0	-	0	0	0	0
CCOC(=O)CSc1nc2ccc(NC(=O)COc3ccc(F)cc3)cc2s1	-	-	0	-	0	-
COc1ccc(CCC(=O)NCC(c2ccco2)N2CCc3ccccc32)cc1 (stereo not drawn)	0	?	23µM	0	18µM	0
Cc1ccc(NC(=O)CN2C(=O)NC3(CCCC3)C2=O)cc1S(=O)(=O)N1CCCCC1	0	0	0	0	0	0
COc1ccc(OCC(=O)Nc2ccncc2)cc1	0	0	0	0	0	0
CCn1c(CCC(=O)N(C)CC(=O)Nc2cccc(F)c2)nc2cc(S(=O)(=O)N(C)C)ccc21	0	0	0	0	0	0
CCN(C)C1CN(Cc2cn(Cc3cccc(Cl)c3)nn2)S(=O)(=O)C1 (stereo not drawn)	0	-	0	0	0	0
Cc1cc(C)cc(Oc2nc(C(F)(F)F)nc3ccccc23)c1	?	0	21µM	0	18µM	?
COC(=O)[C@H]1C[C@H](OC(=O)NC2CCCC2)[C@@]2(O)CN(S(=O)(=O)c3ccc(C)cc3)CC2[C@H]1C(=O)OC (stereo partly drawn)	0	-	0	0	0	0
O=C(CCNS(=O)(=O)c1ccc2c(c1)CCN2C(=O)C1CC1)Nc1ccc(F)cc1F	-	-	13µM	-	8.2µM	-
CCOc1ccc(NC(=O)CSc2nnc3scc(-c4ccc(Cl)cc4)n23)cc1	-	-	?	-	0	-
Cc1ccc(NC(=O)CSc2nc(-c3cccs3)cc(C(F)(F)F)n2)cc1C	-	-	5.8µM	-	7.3µM	-
C#CCNC(=O)C1=C[C@H](c2cn(C(C)=O)c3ccccc23)C[C@H](OCc2ccc(CO)cc2)O1	0	?	16.4µM	0	18.4µM	0
CC(=O)NCC(=O)N1CCCC(C(=O)c2ccc(Oc3ccccc3)cc2)C1 (stereo not drawn)	0	0	?	0	9.2µM	0
CC1=C(C(=O)N2CCOCC2)CC(CC(=O)NC2CC2)C(=O)N1CCC1=CCCCC1 (stereo not drawn)	0	-	0	0	0	0
SMILES	HT1080NT lethal	ELG1 repair inh	DT40 TDP1 no CPT	IL-1B inflam inh	DT40 TDP1 CPT	HT1080 IDH1KD tx
O=C(CCN1CCC(c2ccccc2)C1)c1ccc2c(c1)OCCO2 (stereo not drawn)	4.61µM	0	1.84µM	0	2.06µM	18.4µM
COc1cc(-c2cnc3c(NC=O)cc(-c4cccc(NC(C)=O)c4)cn23)cc(OC)c1OC	?	-	0.52µM	0	0.52µM	?
Cc1ccc(-c2nnn(CC(=O)N(CC(=O)NC3CCCC3)c3ccc(F)c(Cl)c3)n2)o1	?	?	?	0	?	16µM
CCOC(=O)C1(C)CCCCCN1C(=O)c1ccccc1F (stereo not drawn)	0	-	0	0	0	0
COc1cc(NS(=O)(=O)c2ccc(NC(=O)c3cccc(F)c3)cc2)nc(OC)n1	-	-	0	-	0	-
Cc1ccc(Nc2nc(CSc3nnc(-c4ccccc4)n3C)cs2)cc1	0	?	?	?	21µM	0
CCN1CCN(C(=O)c2ccc3c(=O)n(CCc4ccccc4)c(=O)[nH]c3c2)CC1	0	0	0	0	?	0
O=C(CC(=O)Nc1ccccc1F)Nc1ccc2nc3n(c(=O)c2c1)CCCCC3	-	-	?	-	0	-
Cc1ccc2[nH]c(=O)c(CN(Cc3ccccc3Cl)C(=O)N3CCOCC3)cc2c1	0	0	21µM	?	?	0
COc1ccc(C(=O)CC2(O)C(=O)Nc3c(C)cccc32)c(OC)c1OC (stereo not drawn)	-	-	0	-	0	-
CCC1(C)N=C(N)Nc2nc3cc(C)c(C)cc3n21 (stereo not drawn)	0	0	9.2µM	0	9.2µM	0
COC(=O)c1c(N)nc(C)n1-c1ccc(OC)cc1	0	0	0	0	0	0
Nc1ccc(C=C2C=Cc3ccccc32)cc1	0	-	0	-74	0	0
CCOC(=O)C1(Cc2ccccc2C(F)(F)F)CCN(Cc2ccc(COC)o2)CC1	?	?	8.2µM	?	9.2µM	?
Cc1cccc(N2CCN(C(=O)CCNC(=O)Cn3ccc4ccccc4c3=O)CC2)c1C	0	?	14.6µM	0	?	0
COc1ccc(-c2noc(CNS(=O)(=O)c3ccc(NC(C)=O)cc3)n2)cc1	0	0	0	0	?	0
COc1cc(NC(=O)CC(C)S(=O)(=O)c2ccc3c(c2)NC(=O)CO3)cc(OC)c1OC (stereo not drawn)	0	0	0	0	0	0
COc1ccc(CCNC(=O)c2nc3ncccn3n2)cc1OC	0	0	16µM	0	?	0
CC(=O)c1c(C)[nH]c(C(=O)OCC(=O)Nc2sc3c(c2C#N)CCC(C)C3)c1C (stereo not drawn)	0	0	23µM	0	?	26µM
Cc1cc(C(=O)CN2C(=O)C3CC=CCC3C2=O)c(C)n1-c1ccccc1 (stereo not drawn)	0	?	23µM	0	23µM	0
CCCCn1c(N)c(N(CCOC)C(=O)COC(=O)C(C)Oc2ccc(Cl)cc2)c(=O)[nH]c1=O (stereo not drawn)	0	0	0	0	0	0
CCc1ccc(CNC(=O)CCS(=O)(=O)Cc2ccc(C)cc2)cc1	0	0	0	0	0	0

Compound activity from PubChem BioAssay.
